# Bioassay records (PubChem)
# The list is not random: actives were taken first. Their share in the collection is about 28%.
# CD11b adhes enh – enhancers of CD11b/CD18 adhesion to fibrinogen, primary screen, K562 cells, luminescence. Integrin beta-2 (Homo sapiens) + Integrin alpha-M (Homo sapiens), P05107+P11215. ATPlite luminescence. activation, % at 10 µM. 0.07% of 93,000 active;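 active = 10 µM primary screen giving 50% or more activity, confirmed by 40% or more on retest at that dose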
# CD11b adhes inh – inhibitors of CD11b/CD18 adhesion to fibrinogen, primary screen, K562 cells, luminescence; AID 1497, 2009; ATPlite luminescence; Mn2+ added to activate the integrin; 0.54% of 93,000 active; inhibition, % at 10 µM; Integrin beta-2 (Homo sapiens) + Integrin alpha-M (Homo sapiens), P05107+P11215;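 active = primary inhibition of 50% or more at 10 µM, then 40% or more on retest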
# CYP2C9 inhib – blockers of cytochrome P450 2C9 activity – biochemical, luminescence, ADME assay, primary screen; P11712; 20% of 96,000 active; CYP2C9 Supersomes, luciferin-H conversion; inhibition, % at 5 µM;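 active = blocking of liver enzyme CYP2C9 beyond about 50% at 5 µM, limit read from the data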
# Target sequence (P11712 whole entry, looked up): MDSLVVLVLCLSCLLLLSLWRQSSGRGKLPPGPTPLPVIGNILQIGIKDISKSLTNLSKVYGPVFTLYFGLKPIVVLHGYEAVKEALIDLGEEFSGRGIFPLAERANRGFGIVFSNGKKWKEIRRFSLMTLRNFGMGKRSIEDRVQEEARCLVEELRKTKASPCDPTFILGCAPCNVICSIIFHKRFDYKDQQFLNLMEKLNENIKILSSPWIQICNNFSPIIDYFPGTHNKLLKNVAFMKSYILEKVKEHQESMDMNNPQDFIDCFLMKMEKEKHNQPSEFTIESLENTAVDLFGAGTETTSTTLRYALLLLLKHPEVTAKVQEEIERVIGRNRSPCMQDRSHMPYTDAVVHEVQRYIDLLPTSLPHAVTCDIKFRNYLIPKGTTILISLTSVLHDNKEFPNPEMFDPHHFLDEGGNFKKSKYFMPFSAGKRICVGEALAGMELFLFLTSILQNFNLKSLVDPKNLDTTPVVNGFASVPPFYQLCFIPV
# CYP2C19 act – human CYP2C19 activators, primary screen, biochemical, luminescence. Cytochrome P450 2C19 (Homo sapiens), P33261. recombinant CYP2C19, luciferin-H EGE luminescence; hits give high values; 0 = fully inhibited enzyme, 1 = untreated enzyme. activation factor at 5 µM. 96,000 tested, under 10 active. AID 1025, 2008;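 active = activation factor of at least 2 at 5 µM in the primary screen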;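 also: 0 = wells with 2.5 mM tranylcypromine and 1 = vehicle-only wells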
# CYP2C19 inhib – blockers of cytochrome P450 2C19 activity – biochemical, luminescence, ADME assay, primary screen. inhibition, % at 5 µM. 21% of 96,000 active. P33261. CYP2C19 Supersomes, luciferin-H EGE luminescence, 30 min;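 active = CYP2C19 inhibition above a set limit at 5 µM in the primary screen, cut at about 50% in these data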;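 also: plate controls were negative control wells for no effect and 2.5 mM tranylcypromine positive control for full effect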
# CYP2C9 act – human CYP2C9 activators, primary screen, biochemical, luminescence; recombinant CYP2C9, luciferin-H conversion; hits give high values; factor 1 = untreated enzyme, 0 = blocked; Cytochrome P450 2C9 (Homo sapiens), P11712; 1.4% of 96,000 active; activation factor at 5 µM; AID 1024, 2008;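 active = activation factor of 2 or more for CYP2C9 at a 5 µM dose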;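 also: 0 = sulfaphenazole-blocked wells and 1 = vehicle-only wells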
# * = called active by the depositor; . = no result given.
SMILES,CD11b adhes enh,CD11b adhes inh,CYP2C9 inhib,CYP2C19 act,CYP2C19 inhib,CYP2C9 act
CCNC(=O)COC(=O)C1C(C(=O)OCC)=C(C)NC(C)=C1C(=O)OCC,-3.4,-4.5,74.9*,0.1,86.0*,0.3
CC1CCCCN1C(=O)CSc1nc2cc3c(cc2c(=O)n1Cc1ccc2c(c1)OCO2)OCO3 (centres undefined),18.0,-6.4,51.5*,0.5,48.7,0.5
O=C(CN1CCN(C(=O)c2ccco2)CC1)Nc1cc(Cl)ccc1Cl,.,.,29.9,0.8,19.7,0.7
CC(=O)OC1CCC2(C)C(COc3ccc4ccc(=O)oc4c3)C(C)(O)CCC2C1(C)C (centres undefined),2.4,9.5,52.8*,0.8,21.3,0.5
O=C(Nc1nnc(-c2ccccc2Cl)o1)c1ccc(S(=O)(=O)N2CCCCCC2)cc1,3.5,-2.0,54.5*,0.8,15.8,0.5
CCNc1nc(NCC)nc(SCCOC(=O)COc2ccc(Cl)cc2Cl)n1,0.6,-10.7,18.2,0.9,12.1,0.8
COc1ccc(CCNC(=O)C2CCN(S(=O)(=O)c3cnc[nH]3)CC2)cc1OC,-1.5,-27.3,72.9*,0.8,21.1,0.3
Cc1cc(C)nc(-n2nc(C)cc2NC(=O)CN2CCc3ccccc3C2)n1,-3.3,0.1,88.7*,0.1,86.3*,0.1
O=C(NCCN1CCOCC1)c1ccc(F)cc1,-0.1,0.1,-19.5,0.9,9.2,1.2
CC(C)C(NC(=S)NCc1ccccc1)C(=O)O (centres undefined),-3.8,1.5,34.2,0.1,86.2*,0.7
CN(CCC(=O)Nc1ccc(Br)cc1)Cc1ccccc1,-2.4,1.4,34.7,0.7,26.1,0.7
Cc1ccccc1NC(=O)C1CCC(C)(C(=O)O)C1(C)C (centres undefined),3.4,-15.5,-19.7,1.2,-23.2,1.2
Cc1ccc(N2C(=O)c3ccc(C(=O)N4CCN(c5ccccc5F)CC4)cc3C2=O)cc1,-0.4,3.7,6.0,0.9,8.9,0.9
COc1ccc(C2/C(=C(/O)c3ccccc3)C(=O)C(=O)N2CC(C)O)c(OC)c1 (centres undefined),.,.,17.7,1,1.2,0.8
Cc1ccc2cc(CN(Cc3cccs3)Cc3nnnn3CC3CCCO3)c(=O)[nH]c2c1 (centres undefined),14.9,-1.9,2.2,0.7,29.6,1
COc1ccc(CNC(=O)C(c2ccncc2)N(C(=O)Cc2cccs2)c2ccc(C)cc2)cc1 (centres undefined),2.1,6.2,69.3*,0.3,67.3*,0.3
CC(C)(C)NS(=O)(=O)c1ccc(CCC(=O)NCc2cccnc2)cc1,2.0,-12.4,87.2*,0.6,36.0,0.1
COc1ccc2c(CCNC(=O)c3ccco3)c[nH]c2c1,1.4,2.3,39.0,0.2,79.0*,0.6
COc1ccccc1NC(=O)c1sc2ncn(Cc3cccc(C)c3)c(=O)c2c1C,69.3,-30.0,-20.4,0.9,8.2,1.2
C=CCOc1ccccc1CNCc1cccnc1,1.1,-15.7,33.9,0.5,47.7,0.7
COc1ccc(CCNC(=O)CNS(=O)(=O)c2cccs2)cc1OC,-2.2,-1.5,42.1,0.4,64.3*,0.6
Cc1ccc(-c2nc(C3CCCN(S(=O)(=O)c4ccc(C(C)(C)C)cc4)C3)no2)cc1 (centres undefined),-0.2,-0.6,-32.8,0.9,5.3,1.3
CCNS(=O)(=O)c1cc(Br)ccc1OC,2.8,2.0,-75.7,0.7,29.5,1.8
CCOC(=O)C(Oc1ccc(=O)[nH]n1)C(C)=O (centres undefined),1.7,7.6,-13.8,0.5,45.3,1.1
CCOc1ccc2cc(S(=O)(=O)n3ccnc3C)ccc2c1,-1.4,-21.5,47.9,0.7,30.9,0.5
Cc1ccc(C)c(S(=O)(=O)Nc2ccc3scnc3c2)c1,-2.7,9.7,66.2*,0,100.0*,0.3
COc1ccc(C2C(C(N)=O)=C(C)Nc3nc(-c4ccccc4Cl)nn32)c(OC)c1 (centres undefined),3.3,-6.6,2.9,0.8,23.8,1
